Data as given in PubChem BioAssay (NCI).
The panel holds about 79,000 compounds, 15% with a hit somewhere; the sample as a whole holds those more often. Unmarked numbers belong to inactive results. Active and inactive are the calls of the source. No stated cut-off is given here; in the data, active means growth inhibition above about 70%; inactive means the rest.

Assay: NCI Yeast Anticancer Drug Screen. Data for the rad14 strain (AID 159);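 further: 0% = growth of vehicle-treated control cultures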
Conditions: S. cerevisiae rad14 strain growth inhibition, hits give high values
Protocol: Growth inhibition of yeast strains with defined genetic alterations is measured as a screen for potential anti-cancer activity. Selected strains with alterations in DNA damage repair or cell cycle control were exposed to compounds and growth inhibition was measured relative to vehicle treated controls. The strain used in this assay is rad14

For Oc1ccc(Br)cc1C=NC1CCCCC1, the growth inhibition (at 1.2 µM) was 15%, the growth inhibition (at 3.7 µM) was 24% and the growth inhibition (at 11.0 µM) was 85% (active). For the same compound, the growth inhibition (at 33.0 µM) was 99% (active) and the growth inhibition (at 100.0 µM) was 99% (active).
Compound Cc1ccc(CNc2ccc(Br)cc2)cc1 has a growth inhibition (at 1.2 µM) of -17%, a growth inhibition (at 3.7 µM) of -18% and a growth inhibition (at 11.0 µM) of -2%. The growth inhibition (at 33.0 µM) was 71% (active) and the growth inhibition (at 100.0 µM) was 92% (active).
In the case of Cn1c2nc3ccccc3c-2nc2ccccc21, the growth inhibition (at 1.2 µM) is reported as 8%, the growth inhibition (at 3.7 µM) is reported as 31% and the growth inhibition (at 11.0 µM) is reported as 82% (active). For the same compound, the growth inhibition (at 33.0 µM) was 97% (active) and the growth inhibition (at 100.0 µM) was 98% (active).
With Nc1nc(N)c2c(n1)CCC(S(=O)(=O)c1ccc3ccccc3c1)C2 (stereo not given) the growth inhibition (at 1.2 µM) was -2%, the growth inhibition (at 3.7 µM) was -6% and the growth inhibition (at 11.0 µM) was -11%. It also gave a growth inhibition (at 33.0 µM) of -8% and a growth inhibition (at 100.0 µM) of -4%.
Work on COC(=O)/C=C1/OC(c2ccc(Br)cc2)=C(Br)C1=O yielded a growth inhibition (at 1.2 µM) of -4%, a growth inhibition (at 3.7 µM) of -16% and a growth inhibition (at 11.0 µM) of -15%. The growth inhibition (at 33.0 µM) was -21% and the growth inhibition (at 100.0 µM) was 78% (active).
Compound CC1CCC2(C(=O)O)CCC3(C)C(=CCC4C5(C)CC(O)C(O)C(C)(CO)C5C(O)CC43C)C2C1C (stereo not given) has a growth inhibition (at 1.2 µM) of -13%, a growth inhibition (at 3.7 µM) of -13% and a growth inhibition (at 11.0 µM) of -4%. The growth inhibition (at 33.0 µM) was 6% and the growth inhibition (at 100.0 µM) was 85% (active).
Cc1ccc(S(=O)(=O)N(C)c2ccc(Cl)cc2C2=NCCc3ccccc32)cc1 showed a growth inhibition (at 1.2 µM) of -23%, a growth inhibition (at 3.7 µM) of -40% and a growth inhibition (at 11.0 µM) of -28%. The growth inhibition (at 33.0 µM) was -15% and the growth inhibition (at 100.0 µM) was 94% (active).
In the case of C/C(=N\NC(=S)NC1CCCC1)c1ccccn1, the growth inhibition (at 1.2 µM) is reported as -9%, the growth inhibition (at 3.7 µM) is reported as 87% (active) and the growth inhibition (at 11.0 µM) is reported as 99% (active). For the same compound, the growth inhibition (at 33.0 µM) was 99% (active) and the growth inhibition (at 100.0 µM) was 99% (active).
